# Key:
# [1] = target: T1, Aspartate--tRNA(Asp/Asn) ligase (Mycobacterium tuberculosis (strain ATCC 25618 / H37Rv)) (UniProt P9WFW3); assay: Assay for Asp RNA synthetase-1 from Mycobacterium tuberculosis; format: functional; design: scale not given: direction of the effect not stated beside the values; conditions: 30 µM; further: in the data most compounds retested in dose-response had high values
# T1 sequence (whole entry): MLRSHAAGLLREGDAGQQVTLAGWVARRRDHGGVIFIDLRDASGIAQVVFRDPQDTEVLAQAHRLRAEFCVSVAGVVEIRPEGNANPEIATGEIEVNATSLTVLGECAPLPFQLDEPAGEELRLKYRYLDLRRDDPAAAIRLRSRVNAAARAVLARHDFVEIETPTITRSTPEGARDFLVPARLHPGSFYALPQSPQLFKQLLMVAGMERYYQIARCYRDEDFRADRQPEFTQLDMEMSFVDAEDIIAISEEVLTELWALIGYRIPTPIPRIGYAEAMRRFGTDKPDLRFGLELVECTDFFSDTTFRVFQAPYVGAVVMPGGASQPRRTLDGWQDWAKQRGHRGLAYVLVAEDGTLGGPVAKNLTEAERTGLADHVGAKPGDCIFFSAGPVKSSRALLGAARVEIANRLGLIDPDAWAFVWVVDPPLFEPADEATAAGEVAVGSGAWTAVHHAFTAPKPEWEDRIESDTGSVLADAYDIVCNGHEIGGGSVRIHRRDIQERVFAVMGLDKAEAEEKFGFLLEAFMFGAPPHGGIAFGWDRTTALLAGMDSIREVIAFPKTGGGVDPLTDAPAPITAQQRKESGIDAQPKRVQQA
# [2] = target: Shiga toxin 2 (Escherichia coli O157:H7) (UniProt P09385+P09386); assay: E. coli 0.157:H7 Shiga Toxin SOP - stx2 screening assay; format: functional; design: scale not given: direction of the effect not stated beside the values; conditions: 30 µM
structure (smiles),measurement,setting,value
CC(C)c1ccc(-c2nnn(CCNS(C)(=O)=O)n2)cc1,Percent Effect,[1],-1.05%
same,Percent Effect,[2],-43.9%
O=C(c1cccc(NCCO)c1)N1CCOCC1,Percent Effect,[1],7.13%
same,Percent Effect,[2],-69.6%
O=C(NCCN1CCNCC1)c1nc2ccccc2c(=O)[nH]1,Percent Effect,[1],2.9%
same,Percent Effect,[2],-55.8%
CC(Cn1cccn1)NC(=O)N(C)Cc1ccc(Cl)s1 (centres undefined),Percent Effect,[1],-7.31%
same,Percent Effect,[2],-6.54%
Cn1cc(C2CCCN2C(=O)c2ccc(Br)o2)cn1 (centres undefined),Percent Effect,[1],-1.8%
same,Percent Effect,[2],28.5%
CC(Oc1ccccc1C(F)(F)F)C(=O)NCC(N)=O (centres undefined),Percent Effect,[1],-3.56%
same,Percent Effect,[2],11.5%
O=C(NCCNCC1CNc2ccnn2C1)c1ccc(F)cc1 (centres undefined),Percent Effect,[1],-3.94%
same,Percent Effect,[2],-25.2%
CN(C)[C@@H]1CN(Cc2ccoc2)C[C@@H]2CCCO[C@@H]21,Percent Effect,[1],-2.7%
same,Percent Effect,[2],2.87%
CN1CCN(C(=O)c2nc3c(o2)CN(C(=O)c2cccnc2)C3)CC1,Percent Effect,[1],2.23%
same,Percent Effect,[2],-53.6%
O=C(NCC1CC1)[C@H]1C[C@@H]2CCN(Cc3nccs3)C[C@@H]2O1,Percent Effect,[1],-3.13%
same,Percent Effect,[2],0.967%
CC(=O)N1CCC[C@H]1C(=O)NCCOc1cccc(Cl)c1,Percent Effect,[1],1.97%
same,Percent Effect,[2],-31.3%
COc1cc2nc(C)n(CC(=O)NCCCN(C)C)c(=O)c2cc1OC,Percent Effect,[1],-0.232%
same,Percent Effect,[2],-51.4%
Cc1ccc(C2CSCCN2C(=O)c2ccsc2)o1 (centres undefined),Percent Effect,[1],3.37%
same,Percent Effect,[2],16.4%
CCc1ncnc2c1CCN(Cc1ccccn1)CC2,Percent Effect,[1],0.378%
same,Percent Effect,[2],-29.9%
Cc1noc(C(C)C)c1C(=O)N1CCCN(Cc2cscn2)CC1,Percent Effect,[1],-4.35%
same,Percent Effect,[2],-6.33%
Cc1cnc(CN(C)C2CCN(CCc3cnn(C)c3)C2)o1 (centres undefined),Percent Effect,[1],-2.22%
same,Percent Effect,[2],9.7%
CCN(CC)C(=O)c1ccc(-c2ccsc2)nc1C,Percent Effect,[1],-1.17%
same,Percent Effect,[2],-6.7%
Cc1ccc2c(c1)C1(CC2)CCN(c2nncs2)CC1,Percent Effect,[1],1.71%
same,Percent Effect,[2],6.27%
CC1CCN(Cc2cnc(S(=O)(=O)CC3CC3)n2CC2CCCO2)CC1 (centres undefined),Percent Effect,[1],-2.12%
same,Percent Effect,[2],-24.8%
CNC(=O)CCc1cc(C)nc(C2CCCN2)c1 (centres undefined),Percent Effect,[1],0.0149%
same,Percent Effect,[2],-4.41%
Cc1cccc(-c2noc(CN3CCc4nn(C)c(=O)cc4C3)n2)c1,Percent Effect,[1],47.9%
same,Percent Effect,[2],-21.4%
CC1=Nc2c(c(=O)[nH]n2C(C)C)C(c2ccccc2)S1 (centres undefined),Percent Effect,[1],1.45%
same,Percent Effect,[2],1.24%
Cc1ccc(CN2CCC3(CC2)CC(c2cccnc2)CO3)s1 (centres undefined),Percent Effect,[1],-2.49%
same,Percent Effect,[2],-7.07%
COCCC(=O)N1CCC2(CN(Cc3ccc(OC)c(F)c3)C2)C1,Percent Effect,[1],-0.524%
same,Percent Effect,[2],-4.43%
Cc1nc(C2CCCN(C(=O)c3cnn(C(C)(C)C)c3)C2)no1 (centres undefined),Percent Effect,[1],-4.47%
same,Percent Effect,[2],-34.6%
Cc1nc(C)n(CC2CN(c3nnc(C)c(C)c3C#N)CCO2)n1 (centres undefined),Percent Effect,[1],-1.7%
same,Percent Effect,[2],27.3%
CNS(=O)(=O)c1ccc(C(=O)N2CCCC(n3cccn3)C2)cc1 (centres undefined),Percent Effect,[1],0.589%
same,Percent Effect,[2],2.6%
CNC(=O)c1ccc(CN(C(=O)c2scnc2C)C2CC2)cc1,Percent Effect,[1],-2.83%
same,Percent Effect,[2],-32.1%
O=C(Cc1ccc2c(c1)OCO2)N1CCCN(c2ccccc2)CC1,Percent Effect,[1],3.17%
same,Percent Effect,[2],3.72%
O=C(Cc1cccc(F)c1)NCCNCc1ccco1,Percent Effect,[1],0.577%
same,Percent Effect,[2],3.74%
CCS(=O)(=O)CCn1ccc(NC(=O)CCc2cccc(C)c2)n1,Percent Effect,[1],2.58%
same,Percent Effect,[2],-19.5%
CCOC(=O)CN1CCC(C(=O)c2cc(F)ccc2F)CC1,Percent Effect,[1],-0.233%
same,Percent Effect,[2],-13.5%
CCc1nc(C2CCCN2C(=O)CCc2cccs2)no1 (centres undefined),Percent Effect,[1],-0.641%
same,Percent Effect,[2],24%
O=C(c1cc(C2CC2)on1)N1CCCC(n2cncn2)C1 (centres undefined),Percent Effect,[1],-0.789%
same,Percent Effect,[2],-16.7%
O=C(c1ccccn1)N1C[C@@H]2CC[C@H](C1)N(C(=O)CCc1cccs1)C2,Percent Effect,[1],12%
same,Percent Effect,[2],-22%
Cc1cnn(CC2CCCN2C(=O)c2ccc(C(N)=O)cn2)c1 (centres undefined),Percent Effect,[1],-2.92%
same,Percent Effect,[2],11.5%
COc1ccc(C(=O)N2CC[C@H](CO)[C@H](O)C2)c(C)c1,Percent Effect,[1],-1.53%
same,Percent Effect,[2],9.86%
CCSCCNC(=O)C(c1cccc(F)c1)N(C)C (centres undefined),Percent Effect,[1],0.0558%
same,Percent Effect,[2],12.8%
O=C(NS(=O)(=O)c1cc(Cl)sc1Cl)c1cccc2c1OCCO2,Percent Effect,[1],1.84%
same,Percent Effect,[2],-6.84%
Nc1cc2c(nn1)CCN(C(=O)c1cccc3c1OCCO3)C2,Percent Effect,[1],3.34%
same,Percent Effect,[2],-28.6%
O=C(CCc1cc2n(n1)CCCN(Cc1ccccc1F)C2)NC1CC1,Percent Effect,[1],-1.95%
same,Percent Effect,[2],-4.17%
Cc1cc(CN(C)C(=O)NC2CCS(=O)(=O)C2)no1 (centres undefined),Percent Effect,[1],-1.18%
same,Percent Effect,[2],14.9%
CS(=O)(=O)N1CCC(C(=O)NC(Cc2ccsc2)c2nccs2)CC1 (centres undefined),Percent Effect,[1],-5.91%
same,Percent Effect,[2],16.3%
CC(C)NC(=O)N1CCC2(CC(C(=O)NCc3cccnc3)=NO2)C1 (centres undefined),Percent Effect,[1],2.53%
same,Percent Effect,[2],-11.6%
Cc1ccc2c(n1)N(CCn1cccn1)CCN(C(=O)CC1CC1)C2,Percent Effect,[1],-3.03%
same,Percent Effect,[2],2.2%
O=C(NC1CCS(=O)(=O)C1)N1CCN(c2cnccn2)CC1 (centres undefined),Percent Effect,[1],-1.72%
same,Percent Effect,[2],-8.56%
Cn1ccnc1CNC(=O)N1CCCC(Cc2nccn2C)C1 (centres undefined),Percent Effect,[1],0.605%
same,Percent Effect,[2],-13.5%

# From ChEMBL document CHEMBL3988442, “University of Dundee, Small-Polar-MMV Screening Library” (2021)
